Molecules are shown by their SMILES. Activity calls are given as the source filed them. Unless noted, no rule for the calls is given here.

Test [1] can be described thus: anti-His antibody binders, primary screen, artefact control for SMM control protein annotation, biochemical, small-molecule microarray, 635 nm fluorescence (AID 1128).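 Also: score merges feature fluorescence with signal-to-noise for each printed compound spot.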 The settings on record: anti-His Alexa647 antibody binding, higher = more signal.
The subject of test [2] is Human papillomavirus type 1a E7 protein (residues 1-88). The test is described as follows: HPV1a E7 small-molecule binders, primary screen, biochemical, small-molecule microarray, residues 1-88, 635 nm (AID 1129). The settings on record: small-molecule microarray binding, fluorescence 635 nm; higher = more signal.
The target in test [3] is Focal adhesion kinase 1 (Homo sapiens) (UniProt Q05397). The test is described as follows: small-molecule microarray binders of FAK, primary screen, biochemical, 635/667 nm fluorescence, BSA, DTT (AID 1130).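 Also: composite of spot emission at 667 nm and signal to noise over triplicate slides.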 Particulars: PTK2 binding, 635 nm fluorescence, higher = more signal.
Focal adhesion kinase 1 (Homo sapiens), sequence (Q05397 whole entry, looked up): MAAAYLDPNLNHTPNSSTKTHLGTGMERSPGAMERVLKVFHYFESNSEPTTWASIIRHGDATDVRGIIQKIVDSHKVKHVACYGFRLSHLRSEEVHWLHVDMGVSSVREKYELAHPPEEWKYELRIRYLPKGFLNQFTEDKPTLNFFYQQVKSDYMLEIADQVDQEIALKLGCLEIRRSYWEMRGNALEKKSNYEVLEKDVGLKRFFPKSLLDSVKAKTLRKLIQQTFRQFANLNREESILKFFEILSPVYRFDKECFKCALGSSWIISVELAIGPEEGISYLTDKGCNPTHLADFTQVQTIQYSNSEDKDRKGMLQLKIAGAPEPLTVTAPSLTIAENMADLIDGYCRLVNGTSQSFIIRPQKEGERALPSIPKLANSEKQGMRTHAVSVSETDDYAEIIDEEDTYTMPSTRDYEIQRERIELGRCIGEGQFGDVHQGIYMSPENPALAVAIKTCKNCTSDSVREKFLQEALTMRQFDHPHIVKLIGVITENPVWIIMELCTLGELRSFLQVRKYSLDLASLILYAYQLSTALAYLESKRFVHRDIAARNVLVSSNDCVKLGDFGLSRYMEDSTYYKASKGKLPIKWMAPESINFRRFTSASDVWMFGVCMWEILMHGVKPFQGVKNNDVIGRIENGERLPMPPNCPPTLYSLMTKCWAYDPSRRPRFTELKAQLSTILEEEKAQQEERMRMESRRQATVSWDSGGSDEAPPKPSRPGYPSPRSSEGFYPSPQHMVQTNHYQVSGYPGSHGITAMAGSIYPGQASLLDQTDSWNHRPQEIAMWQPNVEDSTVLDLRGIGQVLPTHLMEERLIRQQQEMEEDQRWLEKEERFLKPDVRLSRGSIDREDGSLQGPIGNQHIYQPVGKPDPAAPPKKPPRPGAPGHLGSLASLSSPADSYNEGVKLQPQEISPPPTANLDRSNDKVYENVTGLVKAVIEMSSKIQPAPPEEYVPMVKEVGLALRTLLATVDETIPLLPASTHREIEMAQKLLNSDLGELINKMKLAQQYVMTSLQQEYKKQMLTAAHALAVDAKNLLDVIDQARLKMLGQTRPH
Test [4] deals with Fibrinogen (Alexa647-labelled). The test is described as follows: fibrinogen binders on compound microarrays, profiling panel, artefact control for SMM control-protein annotation, biochemical, small-molecule microarray, 635/667 nm fluorescence (AID 1131).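 Also: z-score merges 667 nm fluorescence with per-spot signal-to-noise over triplicate slides.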 The settings on record: fibrinogen-A647 binding fluorescence, higher = more signal.
For test [5], the target named is Follistatin (Homo sapiens) (UniProt P19883). Description: follistatin binders on small-molecule microarrays, primary screen, biochemical, small-molecule microarray, 635/667 nm fluorescence (AID 1132). Particulars: FST binding, 635 nm fluorescence, higher = more signal.
Follistatin (Homo sapiens), sequence (P19883 whole entry, looked up): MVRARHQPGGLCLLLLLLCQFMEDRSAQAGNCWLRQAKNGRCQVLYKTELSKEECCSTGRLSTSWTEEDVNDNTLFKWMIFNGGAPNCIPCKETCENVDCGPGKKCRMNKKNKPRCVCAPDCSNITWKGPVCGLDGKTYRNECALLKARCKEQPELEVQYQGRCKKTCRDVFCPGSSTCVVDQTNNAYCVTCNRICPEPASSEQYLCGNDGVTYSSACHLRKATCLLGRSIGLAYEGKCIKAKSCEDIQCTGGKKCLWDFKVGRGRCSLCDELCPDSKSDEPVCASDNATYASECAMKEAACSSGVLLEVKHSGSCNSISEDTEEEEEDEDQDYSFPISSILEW
Test [6] deals with Fibroblast growth factor 2 (Homo sapiens) (UniProt P09038). The test is described as follows: FGF2 binders on small-molecule microarrays, primary screen, biochemical, small-molecule microarray, 635/667 nm fluorescence (AID 1133). Particulars: small-molecule microarray binding, FGF2, fluorescence 635/667; higher = more signal.
Fibroblast growth factor 2 (Homo sapiens), sequence (P09038 whole entry, looked up): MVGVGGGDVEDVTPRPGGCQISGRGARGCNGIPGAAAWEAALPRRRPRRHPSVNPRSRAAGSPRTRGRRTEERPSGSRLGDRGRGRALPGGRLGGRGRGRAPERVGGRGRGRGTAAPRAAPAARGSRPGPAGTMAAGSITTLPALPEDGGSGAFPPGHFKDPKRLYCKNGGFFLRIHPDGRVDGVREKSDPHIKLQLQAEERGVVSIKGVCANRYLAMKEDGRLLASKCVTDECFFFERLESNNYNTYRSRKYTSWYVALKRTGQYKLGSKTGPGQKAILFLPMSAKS
A short description of test [7]: mitochondrial membrane potential change in A549 cells, profiling panel, cell-based, JC-1 fluorescence, basal, 24 h, 100 nL (AID 1138).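 Also: A549 lung adenocarcinoma cells under basal conditions with no added stimulus; test concentration not given here.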 Particulars: higher = more signal.
The next test relates to Lefty1. The test is described as follows: Lefty1 binders on small-molecule microarrays, primary screen, biochemical, small-molecule microarray, 635/667 nm fluorescence (AID 1139). Particulars: small-molecule microarray binding, fluorescence 635/667; higher = more signal.
For test [8], the system named is wheat germ agglutinin (Triticum aestivum), Alexa647-labelled. Description: wheat germ agglutinin binders on compound microarrays, profiling panel, artefact control for SMM control-protein annotation, biochemical, small-molecule microarray, 635/667 nm fluorescence (AID 1140).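 Also: score merges 667 nm feature emission with signal to noise over triplicate slides.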 Particulars: WGA-A647 binding, 635 nm fluorescence, higher = more signal.
Test [9] deals with Luciferin 4-monooxygenase (Photinus pyralis) (UniProt P08659). Description: firefly luciferase enzyme inhibitors, primary screen, biochemical, luminescence, purified enzyme, 2006 set (AID 1141).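 Also: cell-free assay with purified firefly luciferase at 100 ng per well in PBS; test concentration not given here.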 The settings on record: SteadyGlo luminescence, 30 min, higher = more signal, called active from +8 up or from −8 down.
Luciferin 4-monooxygenase (Photinus pyralis), sequence (P08659 whole entry, looked up): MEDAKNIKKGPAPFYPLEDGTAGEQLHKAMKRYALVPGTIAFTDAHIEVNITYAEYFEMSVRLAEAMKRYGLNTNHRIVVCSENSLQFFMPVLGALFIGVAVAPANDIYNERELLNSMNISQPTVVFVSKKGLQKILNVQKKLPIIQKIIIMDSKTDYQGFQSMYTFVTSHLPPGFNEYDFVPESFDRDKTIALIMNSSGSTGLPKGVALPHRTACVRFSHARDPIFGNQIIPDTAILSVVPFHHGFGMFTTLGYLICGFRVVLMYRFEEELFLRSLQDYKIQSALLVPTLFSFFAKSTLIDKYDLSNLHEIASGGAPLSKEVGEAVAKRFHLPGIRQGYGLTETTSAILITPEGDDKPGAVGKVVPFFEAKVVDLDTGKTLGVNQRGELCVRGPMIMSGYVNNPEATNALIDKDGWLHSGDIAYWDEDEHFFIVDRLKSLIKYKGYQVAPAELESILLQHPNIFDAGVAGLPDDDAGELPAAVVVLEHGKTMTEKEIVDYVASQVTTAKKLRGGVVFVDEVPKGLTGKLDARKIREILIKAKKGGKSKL
Test [10] relates to Wnt5a (protein binding on small-molecule microarray). The test is described as follows: Wnt5a binders on small-molecule microarray, primary screen, biophysical, 635/667 nm fluorescence (AID 1142).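 Also: fluorescence read at 667 nm with signal to noise per printed feature.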 Particulars: 635 nm fluorescence, higher = more signal.
Test [11] is described as follows: cell viability in Huh7 cells, primary screen, cytotoxicity control for HCV replication inhibitor project, CellTiter-Glo luminescence, basal, 48 h (AID 1143).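 Also: Huh7 hepatoma cells carrying a hepatitis C replication reporter with no stimulus; test concentration not given here.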 Particulars: Huh7 HCV replicon, higher = more signal, called active from +8 up or from −8 down. (In general: ATP-based viability assays read luminescence as a measure of living cells.)
A short description of test [12]: P. aeruginosa biofilm formation inhibitors, primary screen, PAO1 strain, BacTiter-Glo luminescence, LB-PBS (AID 1144). Particulars: 12 h, higher = more signal.
Test [13] in a line: CREB reporter modulators without forskolin, primary screen, cell-based, PC12, CRE-LacZ reporter, unstimulated (AID 1145). The settings on record: no forskolin, luminescence, 4.5 h, higher = more signal, called active from +8 up or from −8 down.
Test [14] in a line: CREB reporter modulators under forskolin, primary screen, cell-based, PC12, CRE-LacZ reporter, forskolin-stimulated (AID 1146).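 Also: PC12 cells with 6xCRE LacZ reporter stimulated by forskolin 10 µM; beta-galactosidase reporter signal reflecting CREB driven transcription.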 The settings on record: luminescence, 4.5 h, higher = more signal, called active from +8 up or from −8 down.
Test [15] deals with Streptavidin (Streptomyces avidinii) (UniProt P22629). Description: streptavidin binders on small-molecule microarray, primary screen, artefact control for SMM compound annotation, biophysical, 635/667 nm fluorescence (AID 1147).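 Also: signal reflects streptavidin binding to arrayed compounds as a control protein.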 The settings on record: streptavidin binding, higher = more signal.
Streptavidin (Streptomyces avidinii), sequence (P22629 whole entry, looked up): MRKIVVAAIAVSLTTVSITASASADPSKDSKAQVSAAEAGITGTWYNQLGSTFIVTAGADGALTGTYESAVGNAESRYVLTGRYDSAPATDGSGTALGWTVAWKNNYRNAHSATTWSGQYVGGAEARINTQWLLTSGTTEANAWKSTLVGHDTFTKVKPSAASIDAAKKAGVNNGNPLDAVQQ
The nature of test [16]: small-molecule binders of probe aInhba, primary screen, biochemical, small-molecule microarray, 635/667 nm fluorescence (AID 1148).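 Also: score merges 667nm spot fluorescence with signal-to-noise for antibody binding to printed compounds.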 The settings on record: higher = more signal.
The target in test [17] is Torsin-1A (Homo sapiens) (UniProt O14656). The test is described as follows: torsin A binders from cell lysate, primary screen, small-molecule microarray, wild-type, 635/667 nm (AID 1149). Particulars: COS7 hTOR1A-WT lysate, 635 nm fluorescence, higher = more signal.
Torsin-1A (Homo sapiens), sequence (O14656 whole entry, looked up): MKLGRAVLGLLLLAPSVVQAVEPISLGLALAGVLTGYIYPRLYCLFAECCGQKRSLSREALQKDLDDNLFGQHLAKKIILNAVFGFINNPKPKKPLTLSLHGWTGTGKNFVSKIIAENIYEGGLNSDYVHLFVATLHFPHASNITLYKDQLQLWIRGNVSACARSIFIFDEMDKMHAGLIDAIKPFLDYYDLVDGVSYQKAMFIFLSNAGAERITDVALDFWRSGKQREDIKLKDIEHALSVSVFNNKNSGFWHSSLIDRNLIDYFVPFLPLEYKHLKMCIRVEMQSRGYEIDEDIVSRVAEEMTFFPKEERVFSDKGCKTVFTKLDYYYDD
Test [18] shares this target. Description: small-molecule binders of mutant TOR1A in lysate, primary screen, cell lysate, small-molecule microarray, COS7 lysate, 635/667 nm fluorescence (AID 1150).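 Also: score pools 667 nm emission and signal to noise measuring lysate protein binding.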 Particulars: COS7 hTOR1A mutant lysate, 635 nm fluorescence, higher = more signal.
In test [19] the test system is Sonic hedgehog protein (Shh). The test is described as follows: small-molecule binders of Shh protein, primary screen, biochemical, small-molecule microarray, 635/667 nm fluorescence (AID 1151).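 Also: Shh protein binding to compounds spotted on small-molecule microarray slides; score combines spot fluorescence intensity with signal-to-noise across triplicate slides.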 Particulars: small-molecule microarray binding, 635 nm fluorescence; higher = more signal.

For `O=C1OCCC/C=C\[C@H]2OC34C=CCN(Cn5nnc6ccccc65)C(=O)[C@H]3N(CCO)C(=O)[C@@H]4C12` (stereo not given in full), the composite z-score in [1] is 0.893; in test [2] it was -0.318; in [3], -0.344; in test [4], -1.27; in test [5], -0.481; in test [6], -1.36. Also, the composite z-score in the test on Lefty1 is -0.368; in test [8] it was 0.556; in test [10], -0.212; in [15], -0.712; in test [16], 0.8; in the test with Torsin-1A (Homo sapiens) [17], -2.75. For the same molecule, the composite z-score with Torsin-1A (Homo sapiens) [18] is -1.23; in test [19] it was -0.533. Further, the z-score in [7] is -0.438; in test [9], 1.27 (inactive); in [11], -0.363 (inactive); in test [12], -2.05 (inactive); in test [13], -1.58 (inactive); in test [14], -0.713 (inactive).

On to `COc1ccc(C(=O)Nc2ccc(CN3C(=O)[C@@]4(O[C@@H](CCO)[C@H]([Si](C)(C)c5ccc(OC)cc5)[C@H]4C)c4ccccc43)cc2)cc1`, for which the composite z-score in test [1] is 1.42; in test [2], 0.97; in test [3] it was -0.0228; in test [4], 0.673; in test [5], 1.37; in test [6] it was 1.55. Further, the composite z-score was 1.45 in the test on Lefty1; 0.559 in test [8]; 0.146 in test [10]; 0.225 in test [15]; -0.201 in test [16]; 1.05 in the test with Torsin-1A (Homo sapiens) [17]. Moreover, the composite z-score with Torsin-1A (Homo sapiens) [18] was 0.471; in test [19] it was 1.96. Also, the z-score in test [7] is -1.49; in [9], -0.555 (inactive); in [11] it was -8.02 (active); in test [12], 0.422 (inactive); in test [13], 3.11 (inactive); in [14], -1.27 (inactive).

As for `CC1CC/C=C\[C@H]2OC34C=CCN(c5ccc(Cl)cc5)C(=O)[C@H]3N(CCO)C(=O)[C@]4(C)C2C(=O)O1` (stereo not given in full), the composite z-score in test [1] was 3.56; in test [2], -0.0955; in test [3], 1.67; in [4] it was -1.84; in test [5], -0.338; in test [6], -0.492. For the same molecule, the composite z-score with Lefty1 is -0.49; in [8], 0.811; in test [10] it was -0.642; in test [15], -0.561; in [16], -0.128; in the test with Torsin-1A (Homo sapiens) [17], -0.433. In addition, the composite z-score is -1.01 with Torsin-1A (Homo sapiens) [18] and -0.317 in test [19]. In addition, the z-score was -0.259 in test [7]; 0.259 (inactive) in test [9]; -0.901 (inactive) in test [11]; 0.43 (inactive) in test [12]; 0.87 (inactive) in [13]; -0.217 (inactive) in test [14].

For the molecule `CC(C)(C)OC(=O)CC[C@]1(C(=O)NCC(O)CO)COC(c2ccc(OCCCO)cc2)=N1` (stereo not given in full), the composite z-score was 1.97 in test [1]; 1.22 in test [2]; 0.472 in [3]; 0.936 in [4]; -0.255 in test [5]; -0.473 in [6]. Besides, the composite z-score with Lefty1 is -0.35; in test [8], 0.879; in test [10] it was -0.05; in test [15] it was 0.873; in test [16], -0.003; with Torsin-1A (Homo sapiens) [17] it was 0.746. The composite z-score was 2.65 with Torsin-1A (Homo sapiens) [18] and -1.31 in [19]. Also, the z-score in [7] is -0.328; in test [9], 0.438 (inactive); in test [11], -0.0229 (inactive); in test [12], -0.904 (inactive); in [13] it was -0.412 (inactive); in test [14], -0.0431 (inactive).

Turning to `COCC(=C=CC[C@@H](O)c1ccccc1OCCO)C[C@@H](O)c1cc(Cl)cc(Cl)c1O`, the composite z-score in [1] was 0.819; in [2] it was 1.23; in test [3] it was 0.14; in test [4], 0.867; in [5] it was 1.24; in [6] it was 1.21. For the same molecule, the composite z-score was 0.666 in the test on Lefty1; 0.289 in [8]; 0.539 in test [10]; 0.394 in test [15]; -0.0112 in [16]; 1.66 in the test with Torsin-1A (Homo sapiens) [17]. Moreover, the composite z-score with Torsin-1A (Homo sapiens) [18] turned out to be 1.04; in test [19] it was 2.07. For the same molecule, the z-score is -0.41 in test [7]; -1.02 (inactive) in test [9]; -1.54 (inactive) in test [11]; 0.112 (inactive) in test [12]; 15.6 (active) in test [13]; 0.789 (inactive) in test [14].

(Values after PubChem BioAssay.)
